Measured values: PubChem BioAssay (NCI)
Values joined by “and” are separate entries in the source; they are usually repeats but may differ in a detail not shown here. Equal values may be shown once. This is part of a sample that, as a whole, favours compounds with a hit. Of some 79,000 tested, about 15% had one in any assay. Active and inactive are the calls of the source. No stated cut-off is given here; in the data, active means growth inhibition above about 70%; inactive means the rest.

Tests used:
[1] = NCI Yeast Anticancer Drug Screen. Data for the wt1 strain (AID 149);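 further: 0% = growth of vehicle-treated wt1 cultures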; details: S. cerevisiae wt1 strain (SPY 50644) growth inhibition, active compounds read high
Summary of the method: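 Vehicle-normalised growth inhibition; strain wt1; compound exposure.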

[2] = NCI Yeast Anticancer Drug Screen. Data for the rad50 strain (AID 155);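 further: 0% = growth of vehicle-only cultures of the same strain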; details: S. cerevisiae rad50 strain growth inhibition, active compounds read high
Summary of the method: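 A DNA repair-deficient yeast mutant serves as the test organism; compound-induced growth inhibition is calculated against vehicle-treated cells.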

[3] = NCI Yeast Anticancer Drug Screen. Data for the mec2-1 strain (AID 157); details: S. cerevisiae mec2-1 strain, active compounds read high
Summary of the method: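 Readout is yeast growth inhibition, normalised to vehicle-treated controls, in the mec2-1 strain exposed to compound.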

[4] = NCI Yeast Anticancer Drug Screen. Data for the rad14 strain (AID 159);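 further: 0% = growth of vehicle-treated control cultures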; details: S. cerevisiae rad14 strain growth inhibition, active compounds read high
Summary of the method: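 Vehicle-treated cultures served as the baseline for growth inhibition of a DNA repair-mutant yeast strain exposed to each compound.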

[5] = NCI Yeast Anticancer Drug Screen. Data for the sgs1 mgt1 strain (AID 161);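 further: 0% = growth of cultures given vehicle only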; details: S. cerevisiae sgs1 mgt1 strain, active compounds read high
Summary of the method: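 Compounds are added to genetically altered yeast, and growth is compared with cultures given vehicle alone to give percent inhibition.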

[6] = NCI Yeast Anticancer Drug Screen. Data for the CLN2oe strain (AID 163);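 further: 0% = growth of vehicle-only control cultures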; details: S. cerevisiae CLN2oe strain, active compounds read high
Summary of the method: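 Values reflect how much compound exposure reduced yeast growth, referenced to vehicle-exposed cells. Assay organism is a strain with a defined genetic change affecting cell-cycle control.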

[7] = NCI Yeast Anticancer Drug Screen. Data for the cln2 rad14 strain (AID 165);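 further: 0% = growth equal to vehicle treated cultures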; details: S. cerevisiae cln2 rad14 strain, active compounds read high
Summary of the method: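 Relative to vehicle controls, growth inhibition of compound-treated cln2 rad14 yeast was recorded.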

[8] = NCI Yeast Anticancer Drug Screen. Data for the bub3 strain (AID 167); details: S. cerevisiae bub3 mutant strain, active compounds read high
Summary of the method: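 Inhibition values come from growth of compound-treated mutant yeast normalised to vehicle-treated controls.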

[9] = NCI Yeast Anticancer Drug Screen. Data for the mlh1 strain (AID 171);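 further: 0% = growth of vehicle-treated control cultures of the same strain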; details: S. cerevisiae mlh1 strain growth inhibition, active compounds read high
Summary of the method: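 Steps: expose the defined-mutant yeast strain to compound; expose a parallel culture to vehicle; measure growth; express compound effect as inhibition relative to the vehicle culture.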

[10] = NCI Yeast Anticancer Drug Screen. Data for the sgs1 strain (AID 173);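 further: 0% = growth of vehicle-only control cultures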; details: S. cerevisiae sgs1 mutant, active compounds read high
Summary of the method: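 Treat defined-mutant yeast with compound; measure growth; calculate inhibition relative to vehicle-treated cells.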

[11] = NCI Yeast Anticancer Drug Screen. Data for the mlh1 rad18 strain (AID 175); details: S. cerevisiae mlh1 rad18 strain growth inhibition, active compounds read high
Summary of the method: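 Test agents were incubated with a yeast strain of defined genotype (DNA damage repair defect). Inhibition of growth was derived by comparison with vehicle-exposed cultures.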

[12] = NCI Yeast Anticancer Drug Screen. Data for the rad18 strain (AID 177); details: S. cerevisiae rad18 mutant growth inhibition, active compounds read high
Summary of the method: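 A genetically defined yeast mutant impaired in DNA damage repair was treated with test compounds, then its growth was measured against cultures receiving vehicle alone.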

[13] = NCI Yeast Anticancer Drug Screen. Data for the rad50EPP+ strain (AID 151);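 further: 0% = growth of vehicle-treated control cultures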; details: S. cerevisiae rad50 mutant strain, active compounds read high
Summary of the method: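 Exposing the rad50EPP+ strain to each compound, growth was compared with vehicle-only cultures to give inhibition.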

[14] = NCI Yeast Anticancer Drug Screen. Data for the wt2 strain (AID 169);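 further: 0% = growth of vehicle-treated yeast cultures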; details: S. cerevisiae wt2 strain growth inhibition, active compounds read high
Summary of the method: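 Values express reduction in yeast growth under compound treatment, referenced to vehicle-treated cells.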

[15] = at 5.0 µM (retest, dose inferred, filed as 0.5)
[16] = at 50.0 µM (retest, dose inferred, filed as 5.0)

Measured: growth inhibition

O=C(Nn1c(-c2ccccc2)nc2ccccc2c1=O)c1ccc(Cl)cc1
active: [1]; at 100.0 µM 96% | [2]; at 33.0 µM 70% | [2]; at 100.0 µM 95% | [3]; at 100.0 µM 93% | [4]; at 33.0 µM 76% | [4]; at 100.0 µM 91% | [6]; at 100.0 µM 94% | [8]; at 11.0 µM 72% | [8]; at 33.0 µM 93% | [8]; at 100.0 µM 95% | [9]; at 100.0 µM 95% | [10]; at 33.0 µM 78% | [10]; at 100.0 µM 96% | [11]; at 50.0 µM 71.9% | [12]; at 33.0 µM 70% | [12]; at 100.0 µM 95%
inactive: [1]; at 1.2 µM 23% | [1]; at 3.7 µM 15% | [1]; at 11.0 µM 17% | [1]; at 33.0 µM 54% | [2]; at 1.2 µM 26% | [2]; at 3.7 µM 9% | [2]; [15] -24% | [2]; at 11.0 µM 31% | [2]; [16] 68% | [2]; at 50.0 µM 66.5% | [3]; at 1.2 µM -15% | [3]; at 3.7 µM -24% | [3]; [15] -3% | [3]; at 11.0 µM -1% | [3]; at 33.0 µM 28% | [3]; [16] 9% | [3]; at 50.0 µM 36.4% | [4]; at 1.2 µM -11% | [4]; at 3.7 µM -5% | [4]; at 11.0 µM -15% | [5]; [15] 0% | [5]; [16] 24% | [5]; at 50.0 µM 56.5% | [6]; at 1.2 µM 12% | [6]; at 3.7 µM -8% | [6]; at 11.0 µM -23% | [6]; at 33.0 µM 12% | [7]; [15] -20% | [7]; [16] 16% | [7]; at 50.0 µM 49.5% | [8]; at 1.2 µM 43% | [8]; at 3.7 µM 52% | [8]; [15] -19% | [8]; [16] 68% | [8]; at 50.0 µM 68.7% | [9]; at 1.2 µM 5% | [9]; at 3.7 µM 1% | [9]; at 11.0 µM 26% | [9]; at 33.0 µM 69% | [10]; at 1.2 µM 23% | [10]; at 3.7 µM 19% | [10]; at 11.0 µM 33% | [11]; [15] -46% | [11]; [16] 68% | [12]; at 1.2 µM -2% | [12]; at 3.7 µM -2% | [12]; at 11.0 µM 13%

OCC(O)C(O)C(O)C(O)c1nc2ccccc2[nH]1 (stereo not drawn)
inactive: [2]; [15] -2% and -4% | [2]; [16] -1% and -19% | [2]; at 50.0 µM 4% [middle of 5 runs] | [3]; [15] -17% and -20% | [3]; [16] -30% | [3]; at 50.0 µM 0.75% [middle of 5 runs] | [5]; [15] 3% and -6% | [5]; [16] 1% and -14% | [5]; at 50.0 µM 2% [middle of 5 runs] | [7]; [15] 0% and 2% | [7]; [16] -1% and 14% | [8]; [15] 6% and -5% | [8]; [16] 12% and -1% | [11]; [15] -1% and -11% | [11]; [16] 5% and 1%

CC(O)CN1C(=O)c2cccc3cc([N+](=O)[O-])cc(c23)C1=O (stereo not drawn)
inactive: [13]; at 1.2 µM 10% | [13]; at 3.7 µM 8% | [13]; at 11.0 µM 18% | [13]; at 33.0 µM 55% | [13]; at 100.0 µM 60% | [2]; at 1.2 µM -2% | [2]; at 3.7 µM 27% | [2]; [15] 56% | [2]; at 50.0 µM 50.9% | [3]; at 1.2 µM -17% | [3]; at 3.7 µM -11% | [3]; [15] -16% | [3]; at 11.0 µM 2% | [3]; at 33.0 µM 34% | [3]; [16] 65% | [3]; at 50.0 µM 67.4% | [3]; at 100.0 µM 42% | [5]; [15] -13% | [5]; [16] 15% | [5]; at 50.0 µM 58% | [6]; at 1.2 µM 20% | [6]; at 3.7 µM 0% | [6]; at 11.0 µM -2% | [6]; at 33.0 µM -5% | [6]; at 100.0 µM -5% | [7]; [15] 5% | [7]; [16] 33% | [7]; at 50.0 µM 13.4% | [8]; at 1.2 µM -8% | [8]; at 3.7 µM -6% | [8]; [15] 8% | [8]; at 11.0 µM -11% | [8]; at 33.0 µM -21% | [8]; [16] 32% | [8]; at 50.0 µM 39.4% | [8]; at 100.0 µM -30% | [14]; at 1.2 µM -27% | [14]; at 3.7 µM -18% | [14]; at 11.0 µM -13% | [14]; at 33.0 µM -12% | [14]; at 100.0 µM 2% | [9]; at 1.2 µM 5% | [9]; at 3.7 µM 4% | [9]; at 11.0 µM 14% | [9]; at 33.0 µM 50% | [9]; at 100.0 µM 47% | [10]; at 1.2 µM -6% | [10]; at 3.7 µM -15% | [10]; at 11.0 µM 6% | [10]; at 33.0 µM 15% | [10]; at 100.0 µM 30% | [11]; [15] 25% | [12]; at 1.2 µM -11% | [12]; at 3.7 µM 2%
active: [2]; at 11.0 µM 75% | [2]; at 33.0 µM 88% | [2]; [16] 78% | [2]; at 100.0 µM 91% | [11]; [16] 73% | [11]; at 50.0 µM 83.3%
